Assay results taken from PubChem BioAssay (NCI).
The panel holds about 79,000 compounds, 15% with a hit somewhere; the sample as a whole holds those more often. Active and inactive are the calls of the source. No stated cut-off is given here; in the data, active means growth inhibition above about 70%; inactive means the rest. Where a SMILES comes first, the peptide text is derived from it. The star is where a group is joined. Boc = CC(C)(C)OC(=O)*

Tests used:
[1] = NCI Yeast Anticancer Drug Screen. Data for the rad50 strain (AID 155);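 further: 0% = growth of vehicle-only cultures of the same strain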; conditions: S. cerevisiae rad50 strain growth inhibition; at 50.0 µM; stronger effect = higher value
Outline: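 Genetically altered yeast (DNA repair pathway); compound treatment; growth inhibition vs vehicle ctrl.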

[2] = NCI Yeast Anticancer Drug Screen. Data for the mec2-1 strain (AID 157); conditions: S. cerevisiae mec2-1 strain, at 50.0 µM, stronger effect = higher value
Outline: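 Compounds were applied to mec2-1 yeast cells. Their growth was then compared with that of vehicle-treated cultures to give growth inhibition.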

[3] = NCI Yeast Anticancer Drug Screen. Data for the sgs1 mgt1 strain (AID 161);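 further: 0% = growth of cultures given vehicle only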; conditions: S. cerevisiae sgs1 mgt1 strain, at 50.0 µM, stronger effect = higher value
Outline: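 Percent growth inhibition was derived by comparing compound-exposed mutant yeast with vehicle-exposed cultures. The strain carries alterations in DNA damage repair.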

[4] = NCI Yeast Anticancer Drug Screen. Data for the cln2 rad14 strain (AID 165);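 further: 0% = growth equal to vehicle treated cultures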; conditions: S. cerevisiae cln2 rad14 strain, at 50.0 µM, stronger effect = higher value
Outline: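 Strain: cln2 rad14 yeast, altered in cell cycle control and DNA damage repair. Read-out: growth inhibition vs vehicle.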

[5] = NCI Yeast Anticancer Drug Screen. Data for the bub3 strain (AID 167); conditions: S. cerevisiae bub3 mutant strain, at 50.0 µM, stronger effect = higher value
Outline: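 Yeast carrying a defined mutation is treated with each compound, and growth is compared with that of vehicle-exposed cells to give inhibition.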

[6] = NCI Yeast Anticancer Drug Screen. Data for the mlh1 rad18 strain (AID 175); conditions: S. cerevisiae mlh1 rad18 strain growth inhibition; at 50.0 µM; stronger effect = higher value
Outline: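 A repair-deficient yeast strain is exposed to test compound, and growth is scored relative to vehicle-treated controls.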

Row | Structure (SMILES) | growth inhibition [1] | growth inhibition [2] | growth inhibition [3] | growth inhibition [4] | growth inhibition [5] | growth inhibition [6]
1 | CCCSS[C@H]1NC(=O)[C@H]1NC(=O)COc1ccccc1 | 31.1% (inactive) | 8.5% (inactive) | 1.4% (inactive) | 3.05% (inactive) | 19.1% (inactive) | -3.6% (inactive)
2 | OC(C(=S)N1CCOCC1)(c1ccccc1)c1ccccc1 | 5.35% (inactive) | 17.6% (inactive) | -5% (inactive) | 25.8% (inactive) | 17.7% (inactive) | -12.2% (inactive)
3 | Nc1nc(-c2ccccc2)c(N=Nc2ccc([N+](=O)[O-])cc2Cl)s1 | -4.7% (inactive) | 2.55% (inactive) | 4.4% (inactive) | -13.1% (inactive) | -11.5% (inactive) | 3.6% (inactive)
4 | CCOC(=O)C1(Cc2ccccc2)Cc2ccccc2C1=O (configuration not stated) | 7.75% (inactive) | 29.9% (inactive) | 79% (active) | 62.1% (inactive) | 73.7% (active) | 63.5% (inactive)
5 | O=[N+]([O-])c1ccc(N=NC(=S)NNc2ccccc2)cc1 | 38.9% (inactive) | 0.65% (inactive) | 39.5% (inactive) | -3.35% (inactive) | 20.2% (inactive) | 23.5% (inactive)
6 | CCCNC(=S)NN1C2CSC1CS2 | 3.15% (inactive) | 14.9% (inactive) | -1.35% (inactive) | -33.2% (inactive) | -23.9% (inactive) | -0.4% (inactive)
7 | CCOc1nc(N)nc(C)c1N=Nc1cccc([N+](=O)[O-])c1 | 20.9% (inactive) | 8.55% (inactive) | 7% (inactive) | -7.35% (inactive) | 36% (inactive) | 32% (inactive)
8 | CCCc1oc(C)cc1CC | 0.45% (inactive) | -22.4% (inactive) | 0.2% (inactive) | -1.95% (inactive) | -15.9% (inactive) | -10.2% (inactive)
9 | Cc1cc(C)c2nccc(/C=C/c3ccc(N(C)C)cc3)c2c1 | -15.3% (inactive) | 0.4% (inactive) | -15.5% (inactive) | -27.2% (inactive) | -19.4% (inactive) | -6.95% (inactive)
10 | NC1(C(=O)O)CCCCC1 | -11.3% (inactive) | -7.5% (inactive) | -30.7% (inactive) | -34.7% (inactive) | -12.9% (inactive) | -18.4% (inactive)
11 | Cc1cc(NC(=S)Nc2ccccc2)c(NC(=S)Nc2ccccc2)cc1C | 2.1% (inactive) | -25.2% (inactive) | 1.55% (inactive) | 6.7% (inactive) | 3.2% (inactive) | 3.2% (inactive)
12 | COc1ccccc1NC(=O)C1=C(C)NC(C)=C(C(=O)Nc2ccccc2OC)C1c1ccc(N(C)C)cc1 | 50.2% (inactive) | 41.4% (inactive) | 61.4% (inactive) | 24.9% (inactive) | 46.2% (inactive) | 45% (inactive)
13 | CCOC(=O)c1c(-c2ccccc2)c(-c2ccccc2)cn1C | 18.3% (inactive) | -7.45% (inactive) | 5.2% (inactive) | 25.9% (inactive) | 6.45% (inactive) | 24.3% (inactive)
14 | CCC(C)C=O (configuration not stated) | 3.9% (inactive) | -6.3% (inactive) | -9.2% (inactive) | 2.2% (inactive) | 10.4% (inactive) | -8.3% (inactive)
15 | CC1(C)C(=O)/C=C\C(=O)C(C)(C)C(=O)/C=C\C(=O)C(C)(C)C2=CC=C(O2)C(C)(C)C(=O)/C=C\C1=O | 14.9% (inactive) | 12.2% (inactive) | -2.4% (inactive) | 20.9% (inactive) | 7.9% (inactive) | 14.4% (inactive)
16 | O=P(NC1CCCCC1)(NC1CCCCC1)c1ccccc1 | -10.9% (inactive) | 13.2% (inactive) | -5.1% (inactive) | 18.3% (inactive) | 13.6% (inactive) | 1.25% (inactive)
17 | CC(=O)OC1CC2(C)OC(Cc3ccccc32)O1 (configuration not stated) | -37.2% (inactive) | -3.05% (inactive) | -58.6% (inactive) | 4.4% (inactive) | -23.1% (inactive) | -43.5% (inactive)
18 | CC(=O)Nc1ccc(S(=O)(=O)Oc2noc3ccc(Br)cc23)cc1 | -8.35% (inactive) | -8.05% (inactive) | -23% (inactive) | -4.5% (inactive) | -3.95% (inactive) | 2.4% (inactive)
19 | CC(C)(Oc1ccc(C(=O)c2ccc(Cl)cc2)cc1Cl)C(=O)N1CCN(CCO)CC1 | -18.9% (inactive) | -8.65% (inactive) | 15.9% (inactive) | 12.3% (inactive) | 11.3% (inactive) | 12.9% (inactive)

Row | Structure (SMILES) | growth inhibition [1] | growth inhibition [2] | growth inhibition [3] | growth inhibition [4] | growth inhibition [5] | growth inhibition [6]
20 | CCO[C@H]1c2cc3c(cc2[C@@H](c2cc(OC)c(OC)c(OC)c2)[C@H]2C(=O)OC[C@@H]21)OCO3 | 11.4% (inactive) | 6.25% (inactive) | 26.9% (inactive) | 28.7% (inactive) | 12.7% (inactive) | 24.9% (inactive)
21 | CN(C)S(=O)(=O)N1CCCc2ccccc21 | 3.4% (inactive) | 8.8% (inactive) | 3.55% (inactive) | 7.1% (inactive) | 31.1% (inactive) | 11% (inactive)
22 | CS(=O)(=O)OCC(O)C(O)C(OS(C)(=O)=O)C(O)COS(C)(=O)=O (configuration not stated) | 7.1% (inactive) | 1.75% (inactive) | -7.75% (inactive) | 21.3% (inactive) | -8.55% (inactive) | 7.35% (inactive)
23 | Cc1ccc(-c2ccc(C)cc2)cc1 | -31.2% (inactive) | -38% (inactive) | -22.2% (inactive) | -11.1% (inactive) | -36.9% (inactive) | -11.1% (inactive)
24 | Cc1nc2nc[nH]n2c1N=Nc1ccccc1 | -28.3% (inactive) | -2.55% (inactive) | -9.5% (inactive) | -13% (inactive) | 7.5% (inactive) | 9.5% (inactive)
25 | Cc1ccc(NC(=S)NC(=O)c2cccc([N+](=O)[O-])c2)cc1C | 1.8% (inactive) | 15.5% (inactive) | 14.5% (inactive) | -26.7% (inactive) | 0.6% (inactive) | 11.7% (inactive)
26 | COC(=O)C(Cc1c[nH]c2ccccc12)NC(=O)C(Cc1c[nH]c2ccccc12)NC(=O)C(Cc1c[nH]c2ccccc12)NC(=O)OC(C)(C)C (stereo not drawn) (Boc-Trp-Trp-Trp-OMe; configuration not given here) | -22.9% (inactive) | -16.6% (inactive) | -2.45% (inactive) | 10% (inactive) | -3.6% (inactive) | 1.5% (inactive)
27 | N=C(N)S/C=C/C(=O)O | -18.8% (inactive) | -17.4% (inactive) | -20.5% (inactive) | -4.65% (inactive) | -13.8% (inactive) | -19.6% (inactive)
28 | Cc1cc(C)c(C(=O)/C=C(\N)C(=O)c2c(C)cc(C)cc2C)c(C)c1 | -7.05% (inactive) | 0% (inactive) | 2.75% (inactive) | 14.7% (inactive) | 27.1% (inactive) | 4.75% (inactive)
29 | Clc1nnc(Cl)c2ncccc12 | 3.6% (inactive) | 8.3% (inactive) | -3.6% (inactive) | -2.95% (inactive) | -3% (inactive) | -1.75% (inactive)
30 | CCCCCCCCCCCCCCCCCCOCCCCCCCCCCCC | -34.8% (inactive) | -15.6% (inactive) | -20% (inactive) | -64% (inactive) | 5.05% (inactive) | -17.1% (inactive)
31 | O=C1C(=O)c2ccccc2C(O)=C1Cc1ccccc1 | -15.2% (inactive) | 13.8% (inactive) | -11.9% (inactive) | 7.5% (inactive) | -36.8% (inactive) | 1.85% (inactive)
32 | CCCCCOC(=O)OC(C)CNC(=O)C(C)OC(=O)OCCCCC (configuration not stated) | -17.4% (inactive) | -33.5% (inactive) | -12.5% (inactive) | -61.4% (inactive) | -9.5% (inactive) | -29.4% (inactive)
33 | NC(Cc1cccc(F)c1)C(=O)O (configuration not stated) | -1.3% (inactive) | -30.1% (inactive) | 6.7% (inactive) | -12.4% (inactive) | -9.1% (inactive) | 10% (inactive)
34 | COc1ccc(/C(N=Nc2ccccc2)=N/N=C(N)N)cc1 | 24.3% (inactive) | 6.35% (inactive) | 12.1% (inactive) | -2.6% (inactive) | 36.9% (inactive) | 8.2% (inactive)
35 | COC(=O)/C=C/c1ccc(OC)c(OC)c1 | 22.3% (inactive) | 0.4% (inactive) | 13.6% (inactive) | -2.2% (inactive) | 64.5% (inactive) | 50% (inactive)
36 | COc1ccccc1C(=O)c1ccccc1 | -27.4% (inactive) | -7.3% (inactive) | -3.4% (inactive) | -14.9% (inactive) | -20.1% (inactive) | -11.2% (inactive)
37 | O=c1[nH]c2cc(Cl)c([N+](=O)[O-])cc2c2ccccc12 | 15.1% (inactive) | -7.35% (inactive) | 4.35% (inactive) | -42% (inactive) | -11.2% (inactive) | -0.25% (inactive)
